Assay results as given in PubChem BioAssay (EPA / NIEHS).
Inconclusive results are not listed. The source made the active and inactive calls. The calls were made as follows, unless noted: active = hit-call score of the fitted dose curve at least 0.9, where 1 is the maximum; inactive = score below 0.9.

Legend:
[1] = read-out: Monocyte Chemoattractant Protein-1 (MCP1), CCL2 (gene 6347); assay: BSK_SAg_MCP1: BioMAP Diversity Plus: SAg Assay for Monocyte Chemoattractant Protein-1 (MCP1) Biomarker Activity (AID 2283090); conditions: primary human HUVEC with PBMC; actives raise or lower the signal
How it was run: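 Values derive from bidirectional fitting of ELISA-measured MCP1 against DMSO controls. Readings were taken 24 h after dosing human vascular endothelial cells co-cultured with peripheral blood mononuclear cells under superantigen stimulation.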

[2] = read-out: E-selectin (Homo sapiens) (UniProt P16581); assay: BSK_SAg_Eselectin: BioMAP Diversity Plus: SAg Assay for Eselectin Biomarker Activity (AID 2283091); conditions: primary human HUVEC with PBMC; actives raise or lower the signal
How it was run: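 Endpoint values derive from bidirectional fitting relative to DMSO, using ELISA-measured E-selectin in a human vascular co-culture (umbilical vein endothelium plus PBMC) sampled 24 h after dosing.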

[3] = read-out: Monokine induced gamma interferon (MIG), CXCL9 (gene 4283); assay: BSK_SAg_MIG: BioMAP Diversity Plus: SAg Assay for Monokine induced gamma interferon (MIG) Biomarker Activity (AID 2283092); conditions: primary human HUVEC with PBMC; actives raise or lower the signal
How it was run: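 Endothelial cells and PBMC were co-cultured, exposed to test chemicals, and sampled 24 h later. MIG was measured by ELISA, and responses were fitted in both directions relative to DMSO.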

[4] = BSK_SAg_PBMCCytotoxicity: PBMC Cytotoxicity Assessment in the BioMAP Diversity Plus: SAg Assay (AID 2283093); conditions: primary human HUVEC with PBMC;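 also: fitted both ways against DMSO so a hit may be loss or gain of signal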;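 as to AC50: PBMC superantigen activated with SEB plus TSST-1 one hour after compound addition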
How it was run: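 PBMC viability by Alamar Blue reduction, fluorescence read at 546/580 nm after 6 h dye exposure. Cells were dosed 1 h before SEB plus TSST-1 activation (20 ng/mL final each), then held 90 h; endothelial/PBMC human co-culture.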

[5] = read-out: Interleukin-8 (IL8), CXCL8 (gene 3576); assay: BSK_SAg_IL8: BioMAP Diversity Plus: SAg Assay for Interleukin-8 (IL8) Biomarker Activity (AID 2283094); conditions: primary human HUVEC with PBMC; actives raise or lower the signal
How it was run: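 Primary human endothelial cells with PBMC, exposed 24 h; IL-8 determined by ELISA, analysed bidirectionally relative to DMSO.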

[6] = BSK_SAg_Proliferation: Cell Proliferation Assessment in the BioMAP Diversity Plus: SAg Assay (AID 2283095); conditions: primary human HUVEC with PBMC;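 also: relative cell number as total protein by SRB absorbance in sub-confluent culture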
How it was run: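 A human primary co-culture of umbilical vein endothelium and blood mononuclear cells receives compound; relative cell number is quantified at 96 h by SRB staining and 560 nm absorbance, with DMSO-referenced bidirectional curve fitting.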

[7] = BSK_SAg_SRB: Viability Assessment in the BioMAP Diversity Plus: SAg Assay (AID 2283096); conditions: primary human HUVEC with PBMC;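 also: cells read one day after compound addition; hits may be either gain or loss of signal compared with DMSO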
How it was run: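 Compounds were added to a human vascular co-culture of umbilical vein endothelium and PBMC. After 24 h, parallel cultures were fixed with 10% TCA, stained with 0.1% sulforhodamine B and read at 560 nm. Gain or loss of signal was fitted relative to DMSO.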

Caspase-3 (Homo sapiens) = Caspase-3 (Homo sapiens) (UniProt P42574); assay: NVS_ENZ_hCASP3: NovaScreen (NVS) Enzymatic Assay for human Caspase 3 (CASP3) (AID 2283139; active = hit-call score of the fitted dose curve at least 0.9, where 1 is the maximum)
Sequence of Caspase-3 (Homo sapiens) (P42574 whole entry, looked up): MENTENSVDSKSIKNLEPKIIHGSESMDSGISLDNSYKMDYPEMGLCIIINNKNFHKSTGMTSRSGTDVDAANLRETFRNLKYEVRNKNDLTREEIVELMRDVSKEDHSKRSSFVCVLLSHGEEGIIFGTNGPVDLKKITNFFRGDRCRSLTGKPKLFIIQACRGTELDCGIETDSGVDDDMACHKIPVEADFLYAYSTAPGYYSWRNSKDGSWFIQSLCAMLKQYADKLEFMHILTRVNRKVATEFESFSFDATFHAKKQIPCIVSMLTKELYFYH
How it was run: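 Single-concentration screening at 25 uM in duplicate, with concentration-response follow-up to a 50 uM maximum for chemicals passing the threshold. Caspase-3 (human, E. coli-expressed) activity was read as substrate fluorescence after 1 h, with loss of signal relative to DMSO.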

[8] = molecular target: human CYP2C9, CYP2C9 (gene 1559) (UniProt P11712); assay: NVS_ADME_hCYP2C9: NovaScreen (NVS) CYP450-related Enzyme Activity (ADME) Assay for human CYP2C9 (AID 2283108; active = hit-call score of the fitted dose curve at least 0.9, where 1 is the maximum)
Sequence of human CYP2C9, CYP2C9 (gene 1559) (P11712 whole entry, looked up): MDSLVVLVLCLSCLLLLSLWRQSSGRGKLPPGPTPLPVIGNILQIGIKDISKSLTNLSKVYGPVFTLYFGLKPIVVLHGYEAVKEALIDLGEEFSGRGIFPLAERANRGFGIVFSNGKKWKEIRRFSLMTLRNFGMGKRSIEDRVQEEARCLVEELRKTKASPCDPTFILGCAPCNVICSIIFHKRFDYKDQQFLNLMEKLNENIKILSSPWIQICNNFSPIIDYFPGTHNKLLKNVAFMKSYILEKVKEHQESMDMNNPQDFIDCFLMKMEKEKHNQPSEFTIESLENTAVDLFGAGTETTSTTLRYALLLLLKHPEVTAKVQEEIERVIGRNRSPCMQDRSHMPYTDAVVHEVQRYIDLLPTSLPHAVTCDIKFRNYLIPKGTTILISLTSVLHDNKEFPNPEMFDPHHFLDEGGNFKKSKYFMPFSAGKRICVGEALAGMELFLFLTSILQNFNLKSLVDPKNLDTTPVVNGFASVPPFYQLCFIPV
How it was run: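 Recombinant human CYP2C9 expressed in SF9 cells, fluorogenic substrate, fluorescence read 0.75 h after dosing. Chemicals first run in duplicate at 10 uM, with actives followed in concentration series; loss of signal versus acetonitrile baseline.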

[9] = molecular target: Cytochrome P450 2C19 (Homo sapiens) (UniProt P33261); assay: NVS_ADME_hCYP2C19: NovaScreen (NVS) CYP450-related Enzyme Activity (ADME) Assay for human CYP2C19 (AID 2283113; active = hit-call score of the fitted dose curve at least 0.9, where 1 is the maximum;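 as to AC50: potency for inhibition seen as loss of fluorescent signal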)
How it was run: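 Biochemical CYP2C19 inhibition screen: insect-cell recombinant protein plus fluorescent substrate, 1 h, fluorescence intensity. Acetonitrile defined baseline activity. Single 10 uM concentration in duplicate, with concentration-response follow-up for actives.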

[10] = molecular target: human CYP1A1, CYP1A1 (gene 1543) (UniProt P04798); assay: NVS_ADME_hCYP1A1: NovaScreen (NVS) CYP450-related Enzyme Activity (ADME) Assay for human CYP1A1 (AID 2283100; active = hit-call score of the fitted dose curve at least 0.9, where 1 is the maximum)
Sequence of human CYP1A1, CYP1A1 (gene 1543) (P04798 whole entry, looked up): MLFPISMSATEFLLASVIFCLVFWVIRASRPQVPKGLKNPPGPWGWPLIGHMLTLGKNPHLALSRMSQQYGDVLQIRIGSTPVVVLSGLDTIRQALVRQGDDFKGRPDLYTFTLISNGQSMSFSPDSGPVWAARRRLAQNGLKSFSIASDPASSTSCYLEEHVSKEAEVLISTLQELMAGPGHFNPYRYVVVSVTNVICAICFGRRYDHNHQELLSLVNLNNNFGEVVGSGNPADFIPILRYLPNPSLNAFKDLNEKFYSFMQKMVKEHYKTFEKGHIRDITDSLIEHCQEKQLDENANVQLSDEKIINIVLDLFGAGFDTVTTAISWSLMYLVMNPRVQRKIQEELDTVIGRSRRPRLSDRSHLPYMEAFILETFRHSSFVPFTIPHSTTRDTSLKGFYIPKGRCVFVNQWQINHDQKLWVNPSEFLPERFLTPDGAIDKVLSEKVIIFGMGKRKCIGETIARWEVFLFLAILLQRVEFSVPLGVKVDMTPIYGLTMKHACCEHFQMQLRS
How it was run: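 Inhibition of recombinant CYP1A1 turnover was assessed fluorometrically in a biochemical format 1 h after compound exposure. Testing began at 10 uM in duplicate and progressed to concentration series reaching 20 uM, with on-plate positive and negative controls.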

[11] = molecular target: human CYP2B6, CYP2B6 (gene 1555) (UniProt P20813); assay: NVS_ADME_hCYP2B6: NovaScreen (NVS) CYP450-related Enzyme Activity (ADME) Assay for human CYP2B6 (AID 2283101; active = hit-call score of the fitted dose curve at least 0.9, where 1 is the maximum)
Sequence of human CYP2B6, CYP2B6 (gene 1555) (P20813 whole entry, looked up): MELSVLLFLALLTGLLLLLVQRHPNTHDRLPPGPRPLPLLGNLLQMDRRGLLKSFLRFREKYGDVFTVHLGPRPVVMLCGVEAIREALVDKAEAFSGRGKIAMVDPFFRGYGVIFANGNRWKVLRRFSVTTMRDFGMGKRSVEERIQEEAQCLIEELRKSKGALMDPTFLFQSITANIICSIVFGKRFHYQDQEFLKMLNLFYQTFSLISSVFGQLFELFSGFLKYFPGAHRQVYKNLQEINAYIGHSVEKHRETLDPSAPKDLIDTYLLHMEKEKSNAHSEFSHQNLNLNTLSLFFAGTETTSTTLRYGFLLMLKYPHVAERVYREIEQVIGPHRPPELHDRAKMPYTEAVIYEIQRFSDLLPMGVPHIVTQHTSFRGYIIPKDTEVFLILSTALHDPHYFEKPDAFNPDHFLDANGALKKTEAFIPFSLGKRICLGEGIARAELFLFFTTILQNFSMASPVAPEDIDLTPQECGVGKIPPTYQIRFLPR
How it was run: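 Cell-free recombinant enzyme assay with a fluorogenic substrate; fluorescence intensity read 1 hour after dosing. Loss of signal relative to acetonitrile negative control indicates inhibition. Primary screen run in duplicate at 10 uM, actives then tested in concentration series.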

[12] = molecular target: human CYP1A2, CYP1A2 (gene 1544) (UniProt P05177); assay: NVS_ADME_hCYP1A2: NovaScreen (NVS) CYP450-related Enzyme Activity (ADME) Assay for human CYP1A2 (AID 2283102; active = hit-call score of the fitted dose curve at least 0.9, where 1 is the maximum;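 also: potency for inhibition since loss of fluorescence marks reduced CYP1A2 activity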)
Sequence of human CYP1A2, CYP1A2 (gene 1544) (P05177 whole entry, looked up): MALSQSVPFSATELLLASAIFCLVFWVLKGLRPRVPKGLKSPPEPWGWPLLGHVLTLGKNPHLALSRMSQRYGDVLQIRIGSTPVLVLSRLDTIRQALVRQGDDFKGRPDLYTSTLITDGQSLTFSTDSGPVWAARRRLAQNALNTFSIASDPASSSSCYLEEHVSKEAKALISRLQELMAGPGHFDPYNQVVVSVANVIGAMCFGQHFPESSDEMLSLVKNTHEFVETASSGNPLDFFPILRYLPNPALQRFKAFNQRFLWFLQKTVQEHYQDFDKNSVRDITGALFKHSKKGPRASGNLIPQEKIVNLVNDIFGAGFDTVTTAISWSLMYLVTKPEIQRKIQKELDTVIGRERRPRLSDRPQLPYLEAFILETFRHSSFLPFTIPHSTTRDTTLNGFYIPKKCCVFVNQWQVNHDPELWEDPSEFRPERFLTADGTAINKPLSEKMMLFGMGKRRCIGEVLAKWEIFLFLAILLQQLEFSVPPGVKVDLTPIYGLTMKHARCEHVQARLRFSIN
How it was run: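 Inhibition scored as decrease in fluorescent product versus acetonitrile negative control. Enzyme: insect-cell recombinant human CYP1A2, substrate-specific, cell-free. Reading at 0.5 h; 10 uM duplicate initial screen with positive and negative controls on every plate.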

[13] = molecular target: human CYP2D6, CYP2D6 (gene 1565) (UniProt P10635); assay: NVS_ADME_hCYP2D6: NovaScreen (NVS) CYP450-related Enzyme Activity (ADME) Assay for human CYP2D6 (AID 2283107; active = hit-call score of the fitted dose curve at least 0.9, where 1 is the maximum)
Sequence of human CYP2D6, CYP2D6 (gene 1565) (P10635 whole entry, looked up): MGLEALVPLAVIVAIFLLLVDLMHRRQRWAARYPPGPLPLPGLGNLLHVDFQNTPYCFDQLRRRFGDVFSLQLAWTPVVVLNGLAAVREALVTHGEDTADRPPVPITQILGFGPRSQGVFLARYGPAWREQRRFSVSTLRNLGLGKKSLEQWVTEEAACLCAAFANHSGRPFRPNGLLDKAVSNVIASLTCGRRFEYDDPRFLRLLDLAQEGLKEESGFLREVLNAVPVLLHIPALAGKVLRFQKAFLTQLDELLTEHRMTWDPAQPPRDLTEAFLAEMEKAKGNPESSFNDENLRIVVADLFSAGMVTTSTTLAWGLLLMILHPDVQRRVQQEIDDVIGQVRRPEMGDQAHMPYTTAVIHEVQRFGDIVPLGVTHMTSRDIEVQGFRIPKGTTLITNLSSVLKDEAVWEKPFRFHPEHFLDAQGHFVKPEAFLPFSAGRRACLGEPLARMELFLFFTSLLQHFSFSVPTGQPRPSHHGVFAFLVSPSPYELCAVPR
How it was run: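 Biochemical fluorescence assay, insect-cell-derived enzyme. Read at 1 h; inhibition taken from loss of signal against acetonitrile. Screened at 10 uM in duplicate, with concentration series for actives.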

[14] = molecular target: Cytochrome P450 3A4 (Homo sapiens) (UniProt P08684); assay: NVS_ADME_hCYP3A4: NovaScreen (NVS) CYP450-related Enzyme Activity (ADME) Assay for human CYP3A4 (AID 2283110; active = hit-call score of the fitted dose curve at least 0.9, where 1 is the maximum)
Sequence of Cytochrome P450 3A4 (Homo sapiens) (P08684 whole entry, looked up): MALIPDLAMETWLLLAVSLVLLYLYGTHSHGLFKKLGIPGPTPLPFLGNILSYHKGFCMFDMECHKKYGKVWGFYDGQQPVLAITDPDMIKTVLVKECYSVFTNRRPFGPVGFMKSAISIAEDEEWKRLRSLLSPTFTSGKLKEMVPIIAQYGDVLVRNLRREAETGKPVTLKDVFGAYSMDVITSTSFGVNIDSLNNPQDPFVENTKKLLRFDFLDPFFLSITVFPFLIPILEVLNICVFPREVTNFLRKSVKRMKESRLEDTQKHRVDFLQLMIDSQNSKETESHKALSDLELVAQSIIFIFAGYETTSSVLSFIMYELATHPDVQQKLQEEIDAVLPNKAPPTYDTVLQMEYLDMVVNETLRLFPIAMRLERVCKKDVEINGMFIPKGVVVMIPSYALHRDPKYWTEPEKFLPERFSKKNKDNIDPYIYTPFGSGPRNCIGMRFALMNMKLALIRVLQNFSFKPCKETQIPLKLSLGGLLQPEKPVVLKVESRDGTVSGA
How it was run: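 Recombinant CYP3A4 from insect cells, fluorescence enzyme read-out, 0.33 h after chemical addition. Acetonitrile = negative control/baseline. Primary HTS: 10 uM in duplicate; actives re-tested in concentration series.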

[15] = molecular target: human CYP19A1, CYP19A1 (gene 1588) (UniProt P11511); assay: NVS_ADME_hCYP19A1: NovaScreen (NVS) CYP450-related Enzyme Activity (ADME) Assay for human CYP19A1 (AID 2283098; active = hit-call score of the fitted dose curve at least 0.9, where 1 is the maximum)
Sequence of human CYP19A1, CYP19A1 (gene 1588) (P11511 whole entry, looked up): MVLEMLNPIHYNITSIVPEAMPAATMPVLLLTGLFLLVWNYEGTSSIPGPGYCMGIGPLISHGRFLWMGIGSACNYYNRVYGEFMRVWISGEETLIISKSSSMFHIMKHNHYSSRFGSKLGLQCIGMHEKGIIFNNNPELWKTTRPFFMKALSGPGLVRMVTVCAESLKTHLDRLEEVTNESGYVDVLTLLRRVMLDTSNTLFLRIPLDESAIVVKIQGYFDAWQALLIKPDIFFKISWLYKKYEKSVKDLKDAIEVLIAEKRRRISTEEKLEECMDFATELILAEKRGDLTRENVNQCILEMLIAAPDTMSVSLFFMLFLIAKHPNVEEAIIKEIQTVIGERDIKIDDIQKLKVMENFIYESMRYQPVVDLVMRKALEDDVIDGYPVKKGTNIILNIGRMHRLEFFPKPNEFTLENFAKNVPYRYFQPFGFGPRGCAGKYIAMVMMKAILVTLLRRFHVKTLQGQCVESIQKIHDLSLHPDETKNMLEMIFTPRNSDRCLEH
How it was run: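 Fluorescence intensity read-out; activity taken as signal loss relative to acetonitrile vehicle. Extracted enzyme, specific substrate, no cells, 0.5 h exposure. Duplicate single-point screen at 10 uM, then concentration–response follow-up for actives.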

[16] = molecular target: human CYP2A6, CYP2A6 (gene 1548) (UniProt P11509); assay: NVS_ADME_hCYP2A6: NovaScreen (NVS) CYP450-related Enzyme Activity (ADME) Assay for human CYP2A6 (AID 2283099; active = hit-call score of the fitted dose curve at least 0.9, where 1 is the maximum)
Sequence of human CYP2A6, CYP2A6 (gene 1548) (P11509 whole entry, looked up): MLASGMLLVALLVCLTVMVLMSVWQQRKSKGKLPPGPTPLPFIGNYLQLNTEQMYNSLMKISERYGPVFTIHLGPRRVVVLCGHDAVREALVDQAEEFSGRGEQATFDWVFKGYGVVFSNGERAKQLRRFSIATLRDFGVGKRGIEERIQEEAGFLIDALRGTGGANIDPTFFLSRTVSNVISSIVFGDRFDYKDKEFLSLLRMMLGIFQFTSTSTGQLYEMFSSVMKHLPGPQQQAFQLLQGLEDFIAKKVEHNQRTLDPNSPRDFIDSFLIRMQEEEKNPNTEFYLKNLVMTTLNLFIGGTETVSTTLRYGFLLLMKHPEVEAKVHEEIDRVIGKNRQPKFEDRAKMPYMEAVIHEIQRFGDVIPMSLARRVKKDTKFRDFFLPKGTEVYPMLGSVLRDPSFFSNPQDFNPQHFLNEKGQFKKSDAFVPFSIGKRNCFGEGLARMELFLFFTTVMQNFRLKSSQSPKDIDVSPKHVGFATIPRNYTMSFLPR
How it was run: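 Loss of fluorescence signal relative to acetonitrile vehicle reported CYP2A6 inhibition in a cell-free system using insect-cell-derived enzyme. Readings were taken at 0.5 h; top concentration in follow-up dose series was 20 uM.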

Measured: AC50

Sequence of E-selectin (Homo sapiens) (P16581 whole entry, looked up): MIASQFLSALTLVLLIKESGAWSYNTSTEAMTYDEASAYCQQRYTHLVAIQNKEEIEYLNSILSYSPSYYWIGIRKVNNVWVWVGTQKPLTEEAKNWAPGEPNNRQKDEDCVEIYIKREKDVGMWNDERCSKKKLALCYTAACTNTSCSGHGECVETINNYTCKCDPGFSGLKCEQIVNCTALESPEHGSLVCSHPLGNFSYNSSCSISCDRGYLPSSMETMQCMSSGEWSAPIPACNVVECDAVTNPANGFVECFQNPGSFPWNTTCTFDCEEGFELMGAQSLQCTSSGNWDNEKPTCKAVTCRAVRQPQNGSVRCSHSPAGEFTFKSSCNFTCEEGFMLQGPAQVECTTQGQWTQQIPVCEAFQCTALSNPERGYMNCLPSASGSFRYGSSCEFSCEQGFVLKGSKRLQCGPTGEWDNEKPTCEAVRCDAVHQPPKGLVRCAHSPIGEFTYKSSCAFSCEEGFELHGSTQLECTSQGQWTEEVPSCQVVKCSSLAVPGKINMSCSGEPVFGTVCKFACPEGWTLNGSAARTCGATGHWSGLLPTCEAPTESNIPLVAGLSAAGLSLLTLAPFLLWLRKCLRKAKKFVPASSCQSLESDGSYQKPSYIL

CCCCCCCCN(C)C
inactive: [1] | [2] | [3] | [4] | [5] | [6] | [7]

Cn1cc[nH]c1=S
inactive: [1] | [2] | [3] | [4] | [5] | [6] | [7]

CC(C)c1nnc2ccc(-c3ocnc3-c3cc(F)ccc3F)cn12
active: [1] 3.97 µM | [2] 10.6 µM | [4] 0.882 µM | [5] 1.27 µM | [6] 12.8 µM
inactive: [3] | [7]

OC[C@H]1O[C@@](CO)(O[C@H]2O[C@H](CO)[C@@H](O)[C@H](O)[C@H]2O)[C@@H](O)[C@@H]1O
inactive: [1] | [2] | [3] | [4] | [5] | [6] | [7]

c1ccc2c(c1)-c1cccc3c1c-2cc1ccccc13
inactive: [1] | [3] | [4] | [5] | [6] | [7]
active: [2] 0.566 µM

CNC(C)=O
inactive: [1] | [2] | [3] | [4] | [5] | [6] | [7]

O=S(=O)(O)c1ccc(N=Nc2c(O)ccc3cc(S(=O)(=O)O)ccc23)cc1
active: Caspase-3 (Homo sapiens) 37.7 µM
inactive: [1] | [2] | [3] | [4] | [5] | [6] | [7]

O=S1(=O)CCCO1
inactive: [2] | [3] | [4] | [5] | [6] | [7]

CCCOc1ccc(S(=O)(=O)N2CCN(CC)CC2)cc1-c1nc2c(CC)n(Cc3ccccn3)nc2c(=O)[nH]1
inactive: [1] | [2] | [3] | [4] | [5] | [6] | [7]
active: [8] 2.98 µM | [9] 1.45 µM

CCc1cccc(CC)c1N
inactive: [2] | [3] | [4] | [5] | [6] | [7]

O=C(NO)C1(NS(=O)(=O)c2ccc(Oc3ccc(F)cc3)cc2)CCOCC1
inactive: [1] | [2] | [3] | [4] | [5] | [6] | [7] | [9]

C=CCc1cc(S(=O)(=O)c2ccc(O)c(CC=C)c2)ccc1O
active: [1] 15.1 µM | [2] 13.8 µM | [3] 34.8 µM | [4] 36.8 µM | [5] 11.4 µM | [6] 17.1 µM | [7] 19.2 µM | [10] 2.32 µM | [11] 2.77 µM | [12] 3.26 µM | [13] 0.567 µM | [8] 0.118 µM | [14] 4.54 µM | [9] 0.164 µM

CC[C@H](C)C(=O)O[C@H]1C[C@H](O)C=C2C=C[C@H](C)[C@H](CC[C@@H](O)C[C@@H](O)CC(=O)O)[C@H]21
active: [1] 14.6 µM | [2] 7.03 µM | [5] 11.9 µM
inactive: [3] | [4] | [6] | [7] | [8]

NC(=O)NN=Cc1ccc([N+](=O)[O-])o1
active: [6] 20 µM | Caspase-3 (Homo sapiens) 20.9 µM
inactive: [1] | [2] | [3] | [4] | [5] | [7] | [15] | [16]

S=P(N1CC1)(N1CC1)N1CC1
active: [6] 4.15 µM | [9] 5.2 µM
inactive: [1] | [2] | [3] | [4] | [5] | [7]

CC1(C)C(=O)N(Cl)C(=O)N1Cl
inactive: [2] | [3] | [4] | [5] | [6] | [7]

C=CN1CCCC1=O
inactive: [2] | [3] | [4] | [5] | [6] | [7]

CCOc1ccc2[nH]cc(C(=O)NCc3ccccc3)c(=O)c2n1
inactive: [2] | [3] | [4] | [5] | [6] | [7]

NC(=O)N(O)[C@@H]1COc2cc(OCc3ccccc3)ccc21
inactive: [1] | [2] | [3] | [4] | [5] | [6] | [7] | [11]

C[C@]12C=CC(=O)C=C1CC[C@H]1[C@@H]3C[C@@H](O)[C@](O)(C(=O)CO)[C@@]3(C)C[C@H](O)[C@@]12F
active: [2] 3.66 µM
inactive: [3] | [4] | [5] | [6] | [7]
